Screen size: about 1,200 compounds; about 480 (40%) were called active. Not shown: some 29% with an inconclusive outcome. Calls follow the shape of the dose curve; as a rule, active = well fitted inhibition curve with a large enough effect; inconclusive = small, poorly fitted or top-dose-only effect; inactive = no such curve, though single readings can be large or run the other way. The list shows a part of the results. Entries that show only a call come without a potency.
Assay: qHTS Assay to Find Inhibitors of Chronic Active B-Cell Receptor Signaling: Hit Validation in Primary Screen; also: nearly all actives have a fitted effect of over 75% in size
Details: ABC-DLBCL IkB-luc/CBR ratio luminescence, 4 h; series mostly up to 46.1 µM
Procedure, shortened: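 TMD8 ABC-DLBCL cells carrying doxycycline-inducible IkBa-green luciferase fusion and free red luciferase, 0.5% FBS, dosed 46 uM–3 nM with doxycycline for 4 h at 37C. Green/red luminescence ratio normalized to basal and 10 uM MG-132.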
Potency is read from the fitted curve at half-maximal effect.

Row | Compound | Potency
1 | O=C(Nc1nnc(SCc2ccc(F)cc2)s1)c1ccccn1 | inactive
2 | COc1ccc(/C=N/NC(=O)c2[nH]c3ccc(Cl)cc3c2-c2ccccc2)c(C(=O)O)c1OC | inactive
3 | O=C(COc1ccc(C(=O)c2ccccc2)cc1)NCc1ccc(F)cc1 | 4.61 µM (active)
4 | O=C(N/N=C/C(Br)=C\c1ccccc1)c1ccc2nc[nH]c2c1 | inactive
5 | CC1CC(C)CN(S(=O)(=O)c2ccc(NC(=O)c3ccc(=O)[nH]c3)cc2)C1 (stereo unspecified) | 9.2 µM (active)
6 | Cc1cccc(C)c1NC(=O)CNC(=O)CNC(=O)Cc1cccc2ccccc12 | inactive
7 | O=C(NC(=S)NC1CCSC1=O)c1cccs1 (stereo unspecified) | inactive
8 | CCCNc1ccc(C(=O)OCC)cc1[N+](=O)[O-] | inactive
9 | CC1=C(C(=O)Nc2ccc(CC(=O)NCc3ccc(OC(C)C)cc3)cc2)SCCO1 | 1.3 µM (active)
10 | O=C(COc1ccccc1-c1ccccc1)N/N=C/c1ccc2ccccc2c1 | 0.651 µM (active)
11 | COc1ccc(/C=C/C(=O)c2cc(F)ccc2OC(=O)c2ccc(OC)c(OC)c2)cc1OC | 23.1 µM (active)
12 | COc1cc2c(cc1OC)-c1cc(NC3CCCCCC3)nc(=O)n1CC2 | 9.2 µM (active)
13 | O=C(/C=C/c1ccc(-c2ccccc2[N+](=O)[O-])o1)c1ccccc1 | inactive
14 | COc1ccc(-c2cnc3c(c2)CCC3(C#N)C#N)cc1 | 3.66 µM (active)
15 | O=S(=O)(Nc1cccc2cccnc12)c1ccccc1 | 13 µM (active)
16 | CN(C)c1ccc2c(c1)OC(N)=C(C#N)C2c1cccc(F)c1 (stereo unspecified) | 0.82 µM (active)
17 | CN1c2ccccc2Sc2cc(N)ccc21 | inactive
18 | Cc1ccc(CSc2nc3ccccc3cc2C=O)cc1 | 2.91 µM (active)
19 | CNC(=S)N/N=C/c1ccco1 | inactive
20 | COc1cc(-c2noc(C)c2/C=C/c2ccc(OC(C)=O)cc2)cc(OC)c1OC | 4.61 µM (active)
21 | COc1cc(OC)cc(-c2cc3cc4c(cc3cn2)OCO4)c1 | 3.66 µM (active)
22 | COc1cc(C(=O)N/N=C/C2CC=CCC2)cc(OC)c1OC (stereo unspecified) | inactive
23 | COc1ccccc1-c1cc(C(=O)Nc2cccnc2)no1 | inactive
24 | Cn1c(=O)n(C)c2cc(NS(=O)(=O)c3ccc(Br)s3)ccc21 | inactive

Row | Compound | Potency
25 | COc1ccccc1C1C2=C(COC2=O)Nc2cc3c(cc21)OCO3 (stereo unspecified) | 1.3 µM (active)
26 | CCCC(C)NC(=O)c1ccc(C2SCC(=O)N2Cc2ccco2)cc1 (stereo unspecified) | inactive
27 | CCN(CC(=O)Nc1cc(Cl)ccc1C)C(=O)C1CC1 | inactive
28 | O=C(CSc1cccc[n+]1[O-])c1ccc(-c2ccccc2)cc1 | inactive
29 | Oc1[nH]c2ccccc2c1N=NC(=S)N1CCOCC1 | inactive
30 | COc1cccc(Nc2sc(C(=O)c3ccc(Cl)cc3)c(N)c2C(=O)NCc2ccc(C)cc2)c1 | 1.3 µM (active)
31 | COc1ccc(-c2c(-c3cc(OC)c(OC)c(OC)c3)noc2C)cn1 | 20.6 µM (active)
32 | C=CCNC(=S)N/N=C/c1ccc(C(C)(C)C)cc1 | inactive
33 | Cc1c(CCC(=O)N2CCC(C(=O)O)(c3ccccc3)CC2)c(=O)oc2cc3oc4c(c3cc12)CCCC4 | inactive
34 | Oc1ccccc1/C=N/Nc1ccnc(SCc2ccccc2)n1 | inactive
35 | CC[C@]12c3[nH]c4cc(CCC(=O)N(C)C)ccc4c3CCN1C(=O)[C@@H](CC(=O)NCCc1ccccn1)C[C@@H]2C(=O)N1CCN(C(=O)C2CC2)CC1 | inactive
36 | CCCCN1C(=O)N(C)C2C1N(C)C(=O)N2CCCC (stereo unspecified) | inactive
37 | CC(NC(=O)c1ccc(S(=O)(=O)NCc2ccco2)cc1)c1ccc(F)cc1 (stereo unspecified) | inactive
38 | COc1ccc(-c2noc(CSc3nc(N)c(-c4ccccc4)c(=O)[nH]3)n2)cc1 | 8.2 µM (active)
39 | COc1ccc(-c2nn(-c3ccccc3)cc2C(=O)NC(=S)NNC(=O)c2ccncc2)cc1 | inactive
40 | CC(/C=C/c1ccccc1)=N\NC(=S)NC(C)C | inactive
41 | CCOc1ccc(NC(=O)c2cc(OC)nc3ccccc23)cc1 | 5.17 µM (active)
42 | Cc1ccc2[nH]c(-c3ccccc3)cc(=O)c2c1 | 5.17 µM (active)
43 | Cc1ccc(-c2oc3ncnc(N)c3c2-c2ccc(C)cc2)cc1 | inactive
44 | C=CCC(CC(O)COCCC)C(=O)NNC(=S)Nc1ccccc1 (stereo unspecified) | inactive
45 | CCOc1cc(C(=O)N/N=C(\C)Cc2ccc(OC)cc2)cc(OCC)c1OCC | inactive
46 | Cc1ccc(S(=O)(=O)n2cc(-c3ccccc3)c3ccccc32)cc1 | 3.26 µM (active)
47 | Nc1ncnc2c1ncn2[C@@H]1O[C@H](CNCc2ccc(-c3cc(C(F)(F)F)ccc3Cl)o2)[C@@H](O)[C@H]1O | inactive
48 | CCn1c2ccccc2c2cc(NC(=O)c3cc(OC)c(OC)c(OC)c3)ccc21 | 0.731 µM (active)

Row | Compound | Potency
49 | Cc1ccc2[nH]c(C(=O)N/N=C/c3ccccc3C(=O)O)c(-c3ccccc3)c2c1 | inactive
50 | Cc1ccc(NC(=O)C(=O)NCC2CCCN2S(=O)(=O)c2cccs2)cc1C (stereo unspecified) | inactive
51 | CCc1ccc(NC(=O)C(C)OC(=O)/C=C/c2ccc(O)c(OC)c2)cc1 (stereo unspecified) | 20.6 µM (active)
52 | COc1cc(Br)cc(/C=C/c2ccc3cccc(O)c3n2)c1O | 20.6 µM (active)
53 | CCn1c2ccccc2c2cc(NC(=O)c3cc(OC)cc(OC)c3)ccc21 | 2.06 µM (active)
54 | COc1cc2nc(=S)n3[nH]c(CCn4nc(C)cc4C)nc3c2cc1OC | inactive
55 | COc1ccccc1-c1nnc(Nc2nc3c(OC)cccc3s2)o1 | 0.366 µM (active)
56 | O=C(NCC(=O)N1CCCC(C(F)(F)F)C1)c1ccc(Oc2ccccc2)cc1 (stereo unspecified) | inactive
57 | O=C(CSc1cc(Cl)ccc1Cl)Nc1ccc(N2CCOCC2)cc1 | inactive
58 | O=C(N/N=C/C(Br)=C\c1ccccc1)c1n[nH]c2c1CCC2 | 2.06 µM (active)
59 | CC(C)N=C(NS(=O)(=O)c1ccccc1)C(Cl)(Cl)Cl | 3.26 µM (active)
60 | COc1cc(OC)cc(C(=O)N/N=C(\C)CC(=O)Nc2ccccn2)c1 | inactive
61 | CCOc1ccc(S(=O)(=O)Nc2cc(OC)ccc2OC)cc1 | 4.61 µM (active)
62 | O=C(NC(=S)NC1CCSC1=O)c1ccccc1 (stereo unspecified) | inactive
63 | CNC(=S)N/N=C(\C)c1ccc(Cl)c(Cl)c1 | inactive
64 | CC(=O)c1ccc(Oc2cc(C)nc(-n3nc(C)cc3C)n2)cc1 | 7.31 µM (active)
65 | CCOc1cc(C(=O)N/N=C/C(Br)=C/c2ccccc2)cc(OCC)c1OCC | 2.59 µM (active)
66 | COc1ccccc1C(=O)Nc1ccccc1SC(=O)c1ccccc1OC | 7.31 µM (active)
67 | C/C(=N\NC(=O)c1c([N+](=O)[O-])c(C)nn1C)c1ccc(NC(=O)C2CCCC2)cc1 | 9.2 µM (active)
68 | CS(=O)(=O)C1=C(O)C(=O)N(c2ccccc2)C1c1ccccc1 (stereo unspecified) | inactive
69 | Cc1nc2ncccn2c1-c1csc(Nc2ccc(N(C)C)cc2)n1 | 7.31 µM (active)
70 | CCC1=Nc2cc(C(=O)NCc3ccco3)ccc2Sc2ccc(C)cc21 | 1.16 µM (active)
71 | O=c1[nH]c(-c2ccccn2)nc2sc(-c3ccccc3)cc12 | 2.31 µM (active)
72 | COc1ccc(/C=N\NC(=O)c2ccccc2F)cc1COc1ccc(F)cc1F | 3.26 µM (active)

Row | Compound | Potency
73 | Cc1ccc(CCC(=O)Nc2ncc(Cc3cccc(Cl)c3Cl)s2)o1 | 0.231 µM (active)
74 | CCN(CC)c1ccc(-c2nn3c(-c4ccccc4OC)nnc3s2)cc1 | 1.46 µM (active)
75 | CN(C)NC(=S)NC(=O)C12CC3CC(CC(C3)C1)C2 | inactive
76 | CCNC(=S)N/N=C(\C)c1ccc(Cl)s1 | inactive
77 | O=C(/C=C\c1ccco1)Nc1cc([N+](=O)[O-])ccc1F | 1.84 µM (active)
78 | NC(=S)N/N=C\c1ccc(-c2cccc(Cl)c2Cl)o1 | inactive
79 | CCCC(=O)OCCNc1cc(Sc2nccn2C)c2nonc2c1[N+](=O)[O-] | 3.66 µM (active)
80 | COC(=O)c1ccccc1NC(=O)Cn1c(-c2nonc2N)nc2ccccc21 | 0.731 µM (active)
81 | S=C(NCc1ccc2[nH]c3c(c2c1)CCCC3)Nc1ccccc1 | inactive
82 | COc1cc2c(cc1C1NC(=S)NC(C)=C1C(N)=O)CCCC2 (stereo unspecified) | inactive
83 | COc1ccc(N(C(=O)c2ccccc2C)S(=O)(=O)c2cccs2)cc1 | 5.17 µM (active)
84 | Cc1csc(NC(=S)NC(=O)c2ccccc2)n1 | inactive
85 | Cc1cc(Cl)ccc1OCCCC(=O)NO | 16.4 µM (active)
86 | CCOc1ccc(N(CC(=O)Nc2ccccc2OC)S(=O)(=O)c2ccccc2)cc1 | 5.17 µM (active)
87 | COc1ccccc1-c1nc2c3ccccc3nc(=S)n2[nH]1 | inactive
88 | Cc1ccc(C(=O)Oc2ccc(Cl)c3cccnc23)cc1[N+](=O)[O-] | inactive
89 | C=CCNc1ncnc2c1ncn2C1OC(CO)C(O)C1O (stereo unspecified) | 23.1 µM (active)
90 | CCCN1C(=O)C(=O)c2cc(Cl)ccc21 | 18.4 µM (active)
91 | COc1ccc(-c2ccc(CCC(=O)O)n2-c2ccccc2OC)cc1 | inactive
92 | Cc1ccc(/C=N/NC(=O)c2cc(-c3ccncc3)nc3ccccc23)o1 | 5.17 µM (active)
93 | CCC1=Nc2cc(C(=O)NCc3ccccc3Cl)ccc2Sc2ccc(C)cc21 | 4.61 µM (active)
94 | CCOC(=O)Nc1ccc2nc(N3CCCCCC3)sc2c1 | 20.6 µM (active)
95 | CC1=NN(C(N)=S)C(=O)C1N=Nc1ccc(C)c(Br)c1 (stereo unspecified) | inactive
96 | O=C(COC(=O)Cc1ccc(-c2ccccc2)cc1)NCc1ccccc1 | inactive

Reference: PubChem BioAssay AID651558 (National Center for Advancing Translational Sciences (NCATS), 2012)
